Experimental data as given in PubChem BioAssay (Tox21).
Inconclusive results are not listed. Calls of active or inactive are those of the source. Unless noted, calls come from the whole dose curve; as a rule, active = well fitted curve in the direction sought with a large enough effect in the repeat runs; inconclusive = weak or mixed curves; inactive = flat fitted curve, though single readings scatter.

Tests used:
[1] = qHTS assay to test for compound auto fluorescence at 535 nm (green) in HEK293 cells (AID 720680)
[2] = qHTS assay to test for compound auto fluorescence at 460 nm (blue) in HEK293 cell free culture (AID 720681)
How it was run: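 Test compounds were pinned into cell-free culture medium (DMEM with 10% FBS) and fluorescence was read directly at Ex/Em 405/460 nm. Signals were expressed as fluorescence equivalents of triamterene, with DMSO vehicle as control.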

[3] = qHTS assay to test for compound auto fluorescence at 535 nm (green) in HEK293 cell free culture (AID 720682)
How it was run: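 Green-label autofluorescence (485 nm excitation, 535 nm emission) measured on compound added to cell-free culture medium (DMEM, 10% FBS). Output is expressed relative to fluorescein.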

[4] = qHTS assay to test for compound auto fluorescence at 590 nm (red) in HEK293 cell free culture (AID 720683)
How it was run: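 Tox21 10K library compounds were pinned into cell-free DMEM with 10% FBS and fluorescence was read at excitation 540 nm. Activity is expressed as Rose Bengal sodium equivalency.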

[5] = qHTS assay to test for compound auto fluorescence at 590 nm (red) in HepG2 cell free culture (AID 720684)
How it was run: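 Readout: intrinsic compound fluorescence at 590 nm emission after 540 nm excitation, scaled to Rose Bengal sodium. Matrix was cell-free MEM with 10% FBS; DMSO vehicle wells served as control.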

[6] = qHTS assay to test for compound auto fluorescence at 460 nm (blue) in HepG2 cell free culture (AID 720685)
How it was run: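 Cell-free plates of MEM plus 10% FBS received 23 nL compound or DMSO vehicle; blue-channel (405/460 nm) intensity scored against triamterene as reference fluorophore.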

[7] = qHTS assay to test for compound auto fluorescence at 535 nm (green) in HepG2 cell free culture (AID 720686)
[8] = molecular target: Glucocorticoid receptor (Homo sapiens) (UniProt P04150); test: qHTS assay to identify small molecule agonists of the glucocorticoid receptor (GR) signaling pathway (AID 720691; active = well fitted activation curve with a large enough effect in the signal ratio in the repeat runs, not every such curve was filed as active; the % refers to the signal ratio)
How it was run: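 Measures GR pathway activation through a GRE-beta-lactamase reporter stably integrated in HeLa cells, with 18 h compound treatment at 37 C and fluorescence detection using a FRET substrate.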

[9] = qHTS assay to test for compound auto fluorescence at 460 nm (blue) in HepG2 cells (AID 720687)
How it was run: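 Cells (2,000/well in MEM with 10% FBS) attached overnight at 37 C, then were exposed to compound or DMSO for 1 hr at 37 C, 5% CO2. Fluorescence read at Ex/Em 405/460 nm, expressed as triamterene-equivalent signal.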

[10] = molecular target: Glucocorticoid receptor (Homo sapiens) (UniProt P04150); test: qHTS assay to identify small molecule antagonists of the glucocorticoid receptor (GR) signaling pathway (AID 720692; active = well fitted inhibition curve with a large enough effect in the signal ratio in the repeat runs, not every such curve was filed as active; the % refers to the signal ratio)
How it was run: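 Tox21 10K library screened in concentration-response for blockade of dexamethasone (5 nM final)-induced GRE-bla reporter activity in HeLa cells; 18 h treatment, fluorescence read.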
% is set by controls: 0 for no effect and ±100 for the full control effect.

Chain of Glucocorticoid receptor (Homo sapiens) (P04150 whole entry, looked up): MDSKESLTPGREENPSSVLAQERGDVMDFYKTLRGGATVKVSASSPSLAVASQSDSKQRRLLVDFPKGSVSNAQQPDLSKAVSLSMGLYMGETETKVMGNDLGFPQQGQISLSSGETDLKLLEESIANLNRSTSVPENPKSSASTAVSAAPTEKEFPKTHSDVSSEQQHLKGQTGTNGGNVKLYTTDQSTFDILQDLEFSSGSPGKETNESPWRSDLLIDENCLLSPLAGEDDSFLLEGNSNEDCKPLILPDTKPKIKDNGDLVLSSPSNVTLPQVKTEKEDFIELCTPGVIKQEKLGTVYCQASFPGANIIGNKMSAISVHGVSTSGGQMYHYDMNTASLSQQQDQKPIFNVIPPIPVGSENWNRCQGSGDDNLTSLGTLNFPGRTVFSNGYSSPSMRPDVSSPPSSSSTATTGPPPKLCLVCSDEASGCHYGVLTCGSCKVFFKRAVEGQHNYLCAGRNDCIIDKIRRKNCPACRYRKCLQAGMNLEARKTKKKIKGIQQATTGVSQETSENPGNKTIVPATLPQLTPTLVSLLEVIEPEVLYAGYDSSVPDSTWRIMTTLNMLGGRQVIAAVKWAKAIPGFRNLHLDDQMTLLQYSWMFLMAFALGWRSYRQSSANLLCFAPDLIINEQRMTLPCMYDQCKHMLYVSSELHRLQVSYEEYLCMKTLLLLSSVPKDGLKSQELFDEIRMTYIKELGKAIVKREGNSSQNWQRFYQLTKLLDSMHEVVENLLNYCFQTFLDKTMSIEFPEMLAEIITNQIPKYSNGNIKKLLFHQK

NS(=O)(=O)Cc1noc2ccccc12
inactive: outcome [1] | outcome [2] | outcome [3] | outcome [4] | outcome [5] | outcome [6] | outcome [7] | Potency [8]

CCCCN1C=CN(C)C1
inactive: fluorescence, % of fluorescein [1] -0.0653% [at 18.6 µM] | fluorescence, % of fluorescent control [2] -0.116% [at 18.6 µM] | activity change [3] 0.0078% [at 18.6 µM] | fluorescence, % of fluorescent control [4] 0.0298% [at 18.6 µM] | fluorescence, % of Rose Bengal [5] 0.057% [at 18.6 µM] | fluorescence, % of fluorescent control [6] -0.0433% [at 18.6 µM] | fluorescence, % of fluorescein control [7] -0.069% [at 18.6 µM] | fluorescence, % of fluorescent control [9] 0.0295% [at 18.6 µM] | Potency [8] | Potency [10]

CCCO[Si](OCCC)(OCCC)OCCC
inactive: outcome [1] | outcome [2] | outcome [3] | outcome [4] | outcome [5] | outcome [6] | outcome [7] | outcome [9] | Potency [8] | Potency [10]

COc1cc(C)nc(-n2nc(C)cc2OC)n1
inactive: fluorescence, % of fluorescein [1] -0.0757% [at 18.6 µM] | fluorescence, % of fluorescent control [2] -0.0196% [at 18.6 µM] | activity change [3] -0.0111% [at 18.6 µM] | fluorescence, % of fluorescent control [4] 0.134% [at 18.6 µM] | fluorescence, % of Rose Bengal [5] -0.183% [at 18.6 µM] | fluorescence, % of fluorescent control [6] -0.138% [at 18.6 µM] | fluorescence, % of fluorescein control [7] -0.0352% [at 18.6 µM] | fluorescence, % of fluorescent control [9] -0.112% [at 18.6 µM] | Potency [8] | Potency [10]

CCCC(C)C(=O)OCC (stereo not given)
inactive: outcome [1] | outcome [2] | outcome [3] | outcome [4] | outcome [5] | outcome [6] | outcome [7] | outcome [9] | Potency [8] | Potency [10]

O=C(CO)[C@@H](O)[C@H](O)[C@H](O)CO
inactive: outcome [1] | outcome [2] | outcome [3] | outcome [4] | outcome [5] | outcome [6] | outcome [7] | outcome [9] | Potency [8] | Potency [10]

[K+]
inactive: outcome [1] | outcome [2] | outcome [3] | outcome [4] | outcome [5] | outcome [6] | outcome [7] | Potency [8] | Potency [10]

C[C@@H]1CCC[C@H](C)N1
inactive: fluorescence, % of fluorescein [1] -0.0078% [at 18.6 µM] | fluorescence, % of fluorescent control [2] -0.0158% [at 18.6 µM] | activity change [3] 0.0087% [at 18.6 µM] | fluorescence, % of fluorescent control [4] -0.545% [at 18.6 µM] | fluorescence, % of Rose Bengal [5] 0.0262% [at 18.6 µM] | fluorescence, % of fluorescent control [6] -0.0314% [at 18.6 µM] | fluorescence, % of fluorescein control [7] -0.001% [at 18.6 µM] | fluorescence, % of fluorescent control [9] 0.0179% [at 18.6 µM] | Potency [8] | Potency [10]

CN(C)[C@@H]1C(=O)C(C(=O)NCN2CCCC2)=C(O)[C@@]2(O)C(=O)C3=C(O)c4c(O)cccc4[C@@](C)(O)C3C[C@@H]12 (stereo not given in full)
inactive: outcome [1] | outcome [2] | outcome [3] | outcome [4] | outcome [5] | outcome [6] | outcome [7] | outcome [9] | Potency [8] | Potency [10]

C1CCC2(CCCCO2)OC1
inactive: outcome [1] | outcome [2] | outcome [3] | outcome [4] | outcome [5] | outcome [6] | outcome [7] | outcome [9] | Potency [8] | Potency [10]

CCCCCCCCN1CCCC1=O
inactive: outcome [1] | outcome [2] | outcome [3] | outcome [4] | outcome [5] | outcome [6] | outcome [7] | Potency [8] | Potency [10]

CC(C)CCCO
inactive: outcome [1] | outcome [2] | outcome [3] | outcome [4] | outcome [5] | outcome [6] | outcome [7] | outcome [9] | Potency [8] | Potency [10]

CCOCC(C)O (stereo not given)
inactive: outcome [1] | outcome [2] | outcome [3] | outcome [4] | outcome [5] | outcome [6] | outcome [7] | outcome [9] | Potency [8] | Potency [10]

CCCCCCCCCCCCCCCCCCO
inactive: outcome [1] | outcome [2] | outcome [3] | outcome [4] | outcome [5] | outcome [6] | outcome [7] | outcome [9] | Potency [8] | Potency [10]

CC(C)=CCC/C(C)=C/C#N
inactive: outcome [1] | outcome [2] | outcome [3] | outcome [4] | outcome [5] | outcome [6] | outcome [7] | outcome [9] | Potency [8] | Potency [10]

Nc1ccncc1N
inactive: outcome [1] | outcome [2] | outcome [3] | outcome [4] | outcome [5] | outcome [6] | outcome [7] | outcome [9] | Potency [8] | Potency [10]

CCCCCCCCCC[N+](C)(C)[O-]
inactive: outcome [1] | outcome [2] | outcome [3] | outcome [4] | outcome [5] | outcome [6] | outcome [7] | Potency [8]

CC1=NN(c2cc(S(=O)(=O)O)ccc2Cl)C(=O)C1N=Nc1ccccc1 (stereo not given)
inactive: outcome [1] | outcome [2] | outcome [3] | outcome [4] | outcome [5] | outcome [6] | outcome [7] | outcome [9] | Potency [8] | Potency [10]

CN(C)C(=O)Oc1cccc([N+](C)(C)C)c1
inactive: outcome [1] | outcome [2] | outcome [3] | outcome [4] | outcome [6] | outcome [7] | outcome [9] | Potency [8] | Potency [10]

Cc1ccc(-c2ncc(Cl)cc2-c2ccc(S(C)(=O)=O)cc2)cn1
inactive: outcome [1] | outcome [2] | outcome [3] | outcome [4] | outcome [6] | outcome [7]

O=C(c1ccccc1)C1(O)CCCCC1
inactive: outcome [1] | outcome [2] | outcome [3] | outcome [4] | outcome [6] | outcome [7] | outcome [9]

O=C(CO)[C@@H](O)[C@H](O)[C@@H](O)CO
inactive: outcome [1] | outcome [2] | outcome [3] | outcome [4] | outcome [6] | outcome [7] | outcome [9] | Potency [8] | Potency [10]

Cc1cc(C)c(N=Nc2c(O)c(S(=O)(=O)O)cc3cc(S(=O)(=O)O)ccc23)cc1C
inactive: fluorescence, % of fluorescein [1] -0.0092% [at 9.17 µM] | fluorescence, % of fluorescent control [2] -0.0769% [at 9.17 µM] | activity change [3] 0.0216% [at 9.17 µM] | fluorescence, % of fluorescent control [4] 0.0378% [at 9.17 µM] | fluorescence, % of fluorescent control [6] -0.11% [at 9.17 µM] | fluorescence, % of fluorescein control [7] -0.0747% [at 9.17 µM] | fluorescence, % of fluorescent control [9] -0.0207% [at 9.17 µM] | activation [8] -1.47% [at 6.9 µM] | activity change, negative = inhibition [10] 0.597% [at 7.04 µM]

CC1=CCC(O)(C(C)C)CC1 (stereo not given)
inactive: outcome [1] | outcome [2] | outcome [3] | outcome [4] | outcome [6] | outcome [7] | Potency [8] | Potency [10]

CC(=O)NC(=O)c1ccccc1O
inactive: outcome [1] | outcome [2] | outcome [3] | outcome [4] | outcome [6] | outcome [7] | outcome [9] | Potency [8] | Potency [10]

CC[C@H]1OC(=O)[C@H](C)[C@@H](O[C@H]2C[C@@](C)(OC)[C@@H](O)[C@H](C)O2)[C@H](C)[C@@H](O[C@@H]2O[C@H](C)C[C@H](N(C)C)[C@H]2O)[C@](C)(OC)C[C@@H](C)C(=O)[C@H](C)[C@@H](O)[C@]1(C)O
inactive: outcome [1] | outcome [2] | outcome [3] | outcome [4] | outcome [6] | outcome [7] | outcome [9] | Potency [8] | Potency [10]

COc1c(N2CCNC(C)C2)c(F)cc2c(=O)c(C(=O)O)cn(C3CC3)c12 (stereo not given)
inactive: outcome [1] | outcome [2] | outcome [3] | outcome [4] | outcome [6] | outcome [7] | outcome [9] | Potency [8] | Potency [10]

Cc1ccnc(NS(=O)(=O)c2ccc(N)cc2)n1
inactive: fluorescence, % of fluorescein [1] -0.0062% [at 18.6 µM] | fluorescence, % of fluorescent control [2] -0.0731% [at 18.6 µM] | activity change [3] 0.0378% [at 18.6 µM] | fluorescence, % of fluorescent control [4] -0.145% [at 18.6 µM] | fluorescence, % of fluorescent control [6] 0.0941% [at 18.6 µM] | fluorescence, % of fluorescein control [7] 0.0314% [at 18.6 µM] | fluorescence, % of fluorescent control [9] -0.0164% [at 18.6 µM] | Potency [8] | Potency [10]

C[N+](C)(CCOc1ccccc1)Cc1cccs1
inactive: outcome [1] | outcome [2] | outcome [3] | outcome [4] | outcome [6] | outcome [7] | outcome [9] | Potency [8] | Potency [10]

c1ccc(Cc2ccccc2)cc1
inactive: outcome [1] | outcome [2] | outcome [3] | outcome [4] | outcome [5] | outcome [6] | outcome [7] | Potency [8] | Potency [10]

Clc1cc(Cl)cc(Cl)c1
inactive: outcome [1] | outcome [2] | outcome [3] | outcome [4] | outcome [5] | outcome [6] | outcome [7] | Potency [8] | Potency [10]
